The nature of test [1]: Viability qHTS for spleen associated tyrosine kinase inhibitor (SYKi) drug resistant MV4-11 cells (AID 1963824). Further: nearly all actives have a fitted effect of over 35% in size. The procedure, abridged: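 CellTiter-Glo luminescence, read 10 min after reagent addition, reports viability after a 72 hr compound exposure. Cells are an MV4-11 line made resistant to SYK inhibition, seeded at 500 per well onto compound-containing plates.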
On the technique in general: In qHTS, concentration-response curves come from the screen itself.

A short description of test [2]: Quantitative highthroughput screen to assess conditional lethalithy of NOMO1 cells grown in RPMI1640 with untreated serum (RPMI+s) (AID 1963876). Further: nearly all actives have a fitted effect of over 35% in size.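 On Viability: 100% = DMSO wells and 0% = empty wells without cells.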 An outline of the steps:
(§1)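 Each medium arm—HPLM with 10% dialyzed FBS, or RPMI1640 with 5 mM glucose and 10% untreated or dialyzed FBS—was screened against an 11-point, 3-fold compound titration for 48 h at 37 °C, with CellTiter-Glo luminescence as endpoint.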

Test [3] in a line: Quantitative highthroughput screen to assess conditional lethalithy of NOMO1 cells grown in RPMI1640 with dialyzed fetal bovine serum (RPMI+ds) (AID 1963877). Further: nearly all actives have a fitted effect of over 30% in size.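 On Viability: series mostly up to about 46 µM; 100% = DMSO control wells and 0% = empty wells.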 The procedure, abridged: as §1
A short description of test [4]: Quantitative highthroughput screen to assess conditional lethalithy of NOMO1 cells grown in Human Plasma-Like Medium with dialyzed fetal bovine serum (HPLM+ds) (AID 1963878). Further: nearly all actives have a fitted effect of over 35% in size.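 On Viability: 100% = DMSO wells and 0% = empty wells on each plate.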 An outline of the steps: as §1
Test [5] in a line: Quantitative highthroughput screen to assess conditional lethalithy of P12 Ichikawa cells grown in Human Plasma-Like Medium with dialyzed fetal bovine serum (HPLM+ds) (AID 1963879). Further: nearly all actives have a fitted effect of over 35% in size. On Viability: series mostly up to about 46 µM. The note with it: Potency: viability. An outline of the steps:
as §1

Test [6] is described as follows: Quantitative highthroughput screen to assess conditional lethalithy of P12 Ichikawa cells grown in RPMI1640 with dialyzed fetal bovine serum (RPMI+ds) (AID 1963880). Further: nearly all actives have a fitted effect of over 35% in size.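 On Viability: 100% = DMSO wells and 0% = empty wells on each plate.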 The note with it: Potency: P12-Ichikawa viability. An outline of the steps:
as §1

Test [7] can be described thus: Quantitative highthroughput screen to assess conditional lethalithy of P12 Ichikawa cells grown in RPMI1640 with untreated serum (RPMI+s) (AID 1963881). Further: nearly all actives have a fitted effect of over 35% in size.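 On Viability: series mostly up to about 46 µM; 100% = DMSO wells and 0% = empty wells without cells.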 The note with it: Potency: viability. An outline of the steps:
as §1

A short description of test [8]: Quantitative highthroughput screen to assess conditional lethalithy of SEM cells grown in Human Plasma-Like Medium with dialyzed fetal bovine serum (HPLM+ds) (AID 1963882). Further: nearly all actives have a fitted effect of over 35% in size. On Viability: series mostly up to about 46 µM. The procedure, abridged:
as §1

Test [9] can be described thus: Quantitative highthroughput screen to assess conditional lethalithy of SEM cells grown in RPMI1640 with unreated serum (RPMI+s) (AID 1963883). Further: nearly all actives have a fitted effect of over 35% in size.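 On Viability: 100% = DMSO wells and 0% = empty wells without cells.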 The procedure, abridged:
as §1

The nature of test [10]: Quantitative highthroughput screen to assess conditional lethalithy of SEM cells grown in RPMI1640 with dialyzed fetal bovine serum (RPMI+ds) (AID 1963884). Further: nearly all actives have a fitted effect of over 35% in size.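 On Viability: series mostly up to about 46 µM; 100% = DMSO control wells and 0% = empty wells without cells.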 The procedure, abridged:
as §1

A short description of test [11]: Cellular viability qHTS for adrenocortical cancer (ACC) cell line SW-13 (AID 1963989). Further: nearly all actives have a fitted effect of over 65% in size.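 On activity (max response): cells grown in serum-free medium with ITS supplement; on the % scale 0 is the no-effect control and ±100 the full control effect.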 The note with it: SW-13 ACC cells viability, CellTiter-Glo, 48 h; activity (max response): stronger effect = lower value. An outline of the steps: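 Viability was read as CellTiter-Glo luminescence after 48 h compound treatment (up to 46 uM final) of SW-13 cells grown serum-free; titration curves were fit with a four-parameter logistic model to give IC50 and efficacy.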

Test [12] can be described thus: Cellular viability qHTS for adrenocortical cancer (ACC) cell line NCI-H295R (AID 1963990). Further: nearly all actives have a fitted effect of over 60% in size. The procedure, abridged:
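CellTiter-Glo ATP luminescence, read 48 h after compound addition, measured viability of NCI-H295R adrenocortical cells grown serum-free with ITS. Final concentrations spanned up to 46 uM. Data normalized to DMSO and doxorubicin, fitted for IC50 and maximal response.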

Several values for one entry are separate records, joined by “and”; a condition that tells them apart may be missing. Identical values can stand only once. Records with an inconclusive call do not appear. More than one record can exist for a structure, and the calls need not agree. Activity calls are given as the source filed them. The call rests on the fitted dose curve; in most records, active means well fitted curve in the direction sought with a large enough effect; inconclusive means small, poorly fitted or top-dose-only effect, or another doubt; inactive means no such curve, though single readings can be large; an effect the other way counts as inactive or inconclusive.
Potency means the concentration at half of the fitted maximal effect.

With `Cc1ccc(C)c(OCCCC(C)(C)C(=O)O)c1`, the Potency result in test [1] was “inactive and 14.8 µM (active)”. The Potency result in test [2], in [3], in [4], in [5], in [6] and in test [7] was “inactive” in each case. Also, the Potency entry in test [8], in test [9], in test [10] and in [12] was “inactive” in each case. Besides, the activity (max response) in [11] was 2.23% (inactive) and -5.29% (inactive).
Regarding `Cc1cnc(Nc2ccc(CN3CCOCC3)cc2)nc1Nc1cccc(S(=O)(=O)NC(C)(C)C)c1`, the Potency in [1] is 372 nM (active) and 326 nM (active); in test [2], 4.18 µM (active); in test [3] it was 4.69 µM (active); in test [4] it was 4.69 µM (active); in test [5], 2.96 µM (active); in [6], 4.18 µM (active). In addition, the Potency in test [7] is 4.18 µM (active); in [8], 0.743 µM (active); in test [9], 0.469 µM (active); in test [10], 0.166 µM (active); in test [11] it was 15.8 µM (active); in test [12], 4.47 µM (active).
On to `Cc1c(NC(=O)c2ccc(C(C)(C)C)cc2)cccc1-c1cn(C)c(=O)c(Nc2ccc(C(=O)N3CCOCC3)cc2)n1`, for which the Potency in test [1] is 11.4 µM (active) and 16.6 µM (active). Moreover, the Potency result in test [2], in test [3], in test [4], in [5], in test [6] and in test [7] was “inactive” in each case. Further, the Potency result in [8], in test [9], in test [10] and in test [12] was “inactive” throughout. In test [11], the activity (max response) is -3.65% (inactive).
For `COc1ccc(-c2cc(=O)c3c(O)cc(O)cc3o2)cc1O`, in test [1], the Potency was 10.5 µM (active). Further, the Potency entry in test [2], in test [3], in test [4], in [5], in [6] and in [7] was “inactive” in each case. For the same compound, the Potency result in test [12] was “inactive”. Moreover, the activity (max response) in test [11] is -29.6% (inactive).
Turning to `CCc1ccc(CCOc2ccc(CC3SC(=O)NC3=O)cc2)nc1` (stereo not given), the Potency entry in [1], in test [2], in test [3], in [4], in test [5] and in [6] was “inactive” throughout. Also, the Potency result in test [7], in [8], in test [9], in [10] and in test [12] was “inactive” each time.
Regarding `COc1cc(C(C)C)c(Oc2cnc(NC(CO)CO)nc2N)cc1I`, the Potency in [1] was 14.8 µM (active). The Potency result in test [2], in [3], in test [4], in [5], in test [6] and in test [7] was “inactive” throughout. Moreover, the Potency result in test [8] and in [12] was “inactive” each time. Also, the activity (max response) in test [11] was -4% (inactive).
Turning to `O=C(CCCCCCC(=O)Nc1ccccc1)NO`, the Potency is 1.3 µM (active) and 1.18 µM (active) in [1]; 14.8 µM (active) in test [2]; 16.6 µM (active) in test [3]; 10.5 µM (active) in test [4]; 4.18 µM (active) in test [5]; 3.32 µM (active) in [6]. Further, the Potency in test [7] is 3.32 µM (active); in [8], 3.72 µM (active); in [9] it was 3.72 µM (active); in test [10], 3.32 µM (active); in test [11] it was 4.11 µM (active) and 3.16 µM (active); in [12], 820 nM (active) and 1 µM (active).
On to `Nc1nc(OCc2ccccc2)c2[nH]cnc2n1`, for which the Potency in [1] was 20.9 µM (active). The Potency result in test [2], in test [3], in test [4], in test [5], in [6] and in test [7] was “inactive” throughout. The Potency entry in test [8], in test [9], in [10] and in test [12] was “inactive” each time. Also, the activity (max response) in test [11] is -9.18% (inactive).
Take `O=C(Nc1ccc(Oc2ccnc3[nH]ccc23)c(F)c1)c1cccn(-c2ccc(F)cc2)c1=O`: the figures for the Potency in [1] and in test [8] were 0.0146 µM (active) and 8.33 µM (active), respectively. Also, the Potency result in [2], in [3], in [4], in [5], in [6] and in test [7] was “inactive” throughout. Also, the Potency result in test [12] was “inactive”.
As to `CCOC(=O)C1=C(O)C(=O)N(Cc2ccccc2)C1`, the Potency result in test [1], in test [2], in [3], in [4], in [5] and in test [6] was “inactive” each time. Also, the Potency result in test [7], in test [8], in test [9], in [10] and in test [12] was “inactive” each time. Further, the activity (max response) in test [11] was 4.18% (inactive).
Turning to `O=C(O)c1nc(=O)[nH]c(=O)[nH]1`, the Potency result in test [1], in test [2], in [3], in [4], in test [5] and in [6] was “inactive” throughout. Moreover, the Potency result in test [7], in [8], in test [9], in [10] and in test [12] was “inactive” throughout. Further, in test [11], the activity (max response) is -18% (inactive).
On to `COc1ccc(CC2c3cc(OC)c(OC)cc3CC[N+]2(C)CCC(=O)OCCCCCOC(=O)CC[N+]2(C)CCc3cc(OC)c(OC)cc3C2Cc2ccc(OC)c(OC)c2)cc1OC` (stereo not given), for which the Potency in test [1] is 18.6 µM (active); in test [2], 3.68 µM (active); in test [3], 4.63 µM (active); in [4] it was 1.64 µM (active). Further, the viability (usually a read-out of living cells in per cent, often relative to untreated cells) was 93.9% [at 5.15 µM] (inactive) in test [5], 106% [at 5.15 µM] (inactive) in test [6] and 89.9% [at 5.15 µM] (inactive) in [7]. Further, the activity (max response) in [11] was -11.7% (inactive).
Consider `O=C(O)c1cc(O)c2c(c1)C(=O)c1cccc(O)c1C2=O`, for which, in [1], the Potency was 23.5 µM (active). Also, the Potency entry in [2], in test [3], in [4], in test [5], in test [6] and in test [7] was “inactive” throughout. The Potency entry in [8], in [9], in test [10] and in test [12] was “inactive” in each case. The activity (max response) in test [11] was 1.15% (inactive).
As for `CCCc1nc(C(C)(C)O)c(C(=O)O)n1Cc1ccc(-c2ccccc2-c2nn[nH]n2)cc1`, the Potency result in test [1], in test [2], in test [3], in [4], in test [5] and in [6] was “inactive” each time. The Potency entry in test [7], in test [8], in test [9], in test [10] and in [12] was “inactive” in each case. In addition, the activity (max response) in [11] is 8.92% (inactive).
As to `Cc1ccccc1C(C(=O)NC1CCCCC1)N(C(=O)Cn1ccnc1C)c1cccc(F)c1` (stereo not given), in [1], the Potency was 9.34 µM (active). Also, the Potency entry in [2], in test [3], in [4], in test [5], in [6] and in test [7] was “inactive” each time. Moreover, the Potency entry in [8] was “inactive”. Moreover, the activity (max response) in test [11] was -14.8% (inactive).
`CCCN[C@H]1CCc2nc(N)sc2C1`: the Potency in test [1] is 4.17 µM (active). For the same compound, the Potency result in test [2], in test [3], in test [4], in [5], in test [6] and in [7] was “inactive” each time. For the same compound, the Potency result in test [8], in test [9] and in [12] was “inactive” each time. The activity (max response) in test [11] is -1.3% (inactive) and 3.21% (inactive).

The values are drawn from PubChem BioAssay (NCATS).
